Assay results published in PubChem BioAssay AID651789 (National Center for Advancing Translational Sciences (NCATS), 2012).
Results filed as inconclusive are left out. Unmarked numbers belong to inactive results. Calls of active or inactive are those of the source. Calls follow the shape of the dose curve; as a rule, active = well fitted inhibition curve with a large enough effect; inconclusive = small, poorly fitted or top-dose-only effect; inactive = no such curve, though single readings can be large or run the other way.

Experiment: Acumen qHTS Assay for Inhibitors of the mTORC1 Signaling Pathway in WT MEF Cells: Hit Validation; also: nearly all actives have a fitted effect of over 60% in size;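 as to activity change, negative = inhibition: phospho-rpS6 Ser235/236 immunofluorescence normalised to propidium iodide cell stain; percent of cells above a cutoff set by 7.5 nM rapamycin treated wells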
Settings: Acumen imaging; series mostly up to 37.3 µM; activity change, negative = inhibition: at the top concentration
Method in brief: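 Read-out is immunofluorescent phospho-rpS6 (Ser235/236) normalised to PI-stained cell number, reported as % active cells using a 7.5 nM rapamycin threshold. Cells: WT or Tsc2-/-, p53-/- MEFs, compound-exposed 24 h at 37C; PI count also tracks viability.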
Potency is read from the fitted curve at half-maximal effect.

Compound	activity change, negative = inhibition [%]	Potency
CCc1ccc(NC(=O)CSc2nccn2C2CCCC2)cc1	17.4	–
CCOc1ccccc1NC(=O)CN1C(=O)C(=O)c2ccccc21	13.2	–
Cc1cccc(-c2nc3c(cnn3-c3ccccc3)c(=O)n2-c2ccc(Br)cc2)c1	-27.2	–
Cc1ccc(NC(=O)CSc2nc(-c3ccco3)cc(C(F)(F)F)n2)cc1C	-11.8	–
CCC(Sc1nncn2c1cc1oc(C)cc12)C(=O)Nc1ccc(F)cc1 (stereo not given)	-29.6	–
CCOc1ccccc1NC(=O)CSc1cc(=O)n(CC)c2ccccc12	4.58	–
O=C(CC(NCc1cccnc1)C(=O)O)Nc1ccc(O)cc1 (stereo not given)	42	–
O=C(NCC(c1cccs1)S(=O)(=O)c1cccs1)c1ccccc1 (stereo not given)	-4.58	–
COc1ccc(CC(=O)Nc2sc3c(c2C(=O)Nc2ccccc2)CCCCC3)cc1	–	13.1 µM (active)
CS(=O)(=O)N(CC(=O)NCCc1ccccc1)c1cc(C(F)(F)F)ccc1Cl	-10.1	–
COc1cc(OC)cc(C(=O)NCCc2csc(-c3cccc(C)c3)n2)c1	-2.29	–
COc1ccc(C2=NS(=O)(=O)N(C)C(C(=O)Nc3ccc(OC(F)(F)F)cc3)=C2)cc1	26.6	–
COc1cccc(/C=C(\C#N)c2nc3ccc(C)cc3[nH]2)c1	-27.4	–
CCN(CC)CCn1c(=N)n(CC(O)COc2ccccc2C)c2ccccc21 (stereo not given)	–	11.7 µM (active)
COc1ccc(-c2ccc(CCC(=O)O)n2-c2ccccc2O)cc1	-0.763	–
O=C(NCc1ccc(F)cc1)c1ccc2c(Cl)c3c(nc2c1)CCCC3	29.6	–
CCC(C)NC(=O)c1sc2nc(C)c(C(=O)Nc3ccc(C)cc3C)c(-c3ccc(Cl)cc3)c2c1N (stereo not given)	13.2	–
CCN(CC)CCn1c(=N)n(CCOc2ccccc2Cl)c2ccccc21	–	9.27 µM (active)
CCOC(=O)c1c(NC(=O)c2ccc(S(=O)(=O)N(C)C)cc2)sc2c1CCN(C)C2	-11.3	–
O=C(Nc1ccc2nc(SCC(=O)N3CCCc4ccccc43)sc2c1)c1ccccc1F	-24.5	–

Compound	activity change, negative = inhibition [%]	Potency
CCc1ccccc1NC(=O)CSCc1cnn(-c2ccccc2)c1-n1cccc1	-1.53	–
CCOC(=O)c1c(NC(=O)c2ccc(S(=O)(=O)N(CCOC)CCOC)cc2)sc2c1CC(C)(C)NC2(C)C	–	3.29 µM (active)
O=C(COc1ccc(F)cc1)Nc1ccc(Cl)c(-c2nc3ccccc3[nH]2)c1	8.46	–
Cc1cc(C)c(/C=C2\C(=O)Nc3ccccc32)[nH]1	–	inactive
COc1ccc(C(=O)N2CCN(C(=O)COc3ccc(Br)cc3)CC2)cc1OC	3.49	–
CCN1CCN(C(=O)Cn2ncc3c4ccccc4n(Cc4c(C)cc(C)cc4C)c3c2=O)CC1	–	5.21 µM (active)
CN(CCCNC(=O)c1cc2c(Cl)nc3ccccc3c2s1)Cc1ccccc1	-20.5	–
Cc1cn([C@H]2C[C@H](N=[N+]=[N-])[C@@H](CO)O2)c(=O)[nH]c1=O	-13.6	–
O=C(CCOc1ccccc1)N(Cc1cccnc1)c1nc2c(F)cccc2s1	–	13.1 µM (active)
Cc1cccc(CSc2cn(CC(=O)N3CCCCCC3)c3ccccc23)c1	60.5	–
COc1ccc(CCNC(=O)C(C)n2nc(C)c3sc4ccccc4c3c2=O)c(OC)c1 (stereo not given)	31	–
Cc1ccc(-n2ncc(C(=O)NCCCN3CCc4ccccc4C3)c2C2CCN(C(=O)OC(C)(C)C)CC2)c(C)c1	44.2	–
CCn1c(CN2CCC(C)CC2)nc2cc(NC(=O)c3ccccc3[N+](=O)[O-])ccc21	-4.58	–
CCc1ccc(-n2c(=O)c3c4c(sc3n(CC(=O)c3ccc(F)cc3)c2=O)CCC4)cc1	–	18.5 µM (active)
COc1ccc(CCNC(=O)c2ccc3c(c2)N(Cc2ccccc2)CCS3)cc1OC	11.5	–
Cc1ccc(NC(=O)CSc2nc(=O)cc(N)n2CCc2ccccc2)cc1	23.5	–
CCCCOc1ccc(Cn2c(=O)sc3ccccc32)cc1	14.4	–
CCC1CN(C(=O)NCc2ccc(F)cc2)c2cc(C)ccc2O1 (stereo not given)	-4.58	–
CCN(c1ccccc1)S(=O)(=O)c1ccc(NC(=O)c2nc(S(C)(=O)=O)ncc2Cl)cc1	–	1.04 µM (active)
COc1ccc(N2CCN(C(=O)C(C)n3nc(C)c4sc5ccccc5c4c3=O)CC2)cc1 (stereo not given)	36.9	–
